Compounds with a hit are over-represented: about 0.92% of the library has one in this group of screens.
FadD28 binding: inhibitors of Mycobacterium tuberculosis FadD28 bisubstrate binding; FadD28 bisubstrate probe binding, fluorescence polarization; inhibition, % at 12.5 µM; actives 0.22% (n = 360,000); AID 588549; in the data active = inhibition above about 8.5%, passing the limit was not always enough; inconclusive = no clear call, values can overlap the other calls
Rv3671c inh: Rv3671c (M. tuberculosis) protease inhibition; actives 0.048% (n = 320,000); inhibition, % at 5.96 µM; P9WHR9; AID 2606; in the data active = inhibition above about 38%;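 note: extracellular domain of Rv3671c used as enzyme; 0% = enzyme with DMSO and 100% = no enzyme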
UGM FP inh: inhibitors of M. tuberculosis UDP-galactopyranose mutase. P9WIQ1. purified UGM, fluorescence polarization probe displacement. inhibition, % at 10 µM. actives 0.06% (n = 320,000). AID 504406; in the data active = inhibition above about 10%, passing the limit was not always enough; inconclusive = no clear call, values can overlap the other calls
Mtb hypoxia rep: inhibitors of hypoxia-regulated fluorescent reporter in Mycobacterium tuberculosis. M. tuberculosis hypoxia-regulated fluorescent reporter, fluorescence. fluorescence inhibition, % (test concentration not listed). actives 0.1% (n = 300,000); in the data active = fluorescence inhibition mostly above about 23%, no sharp cut-off; inactive = mostly below about 17%
RecA intein inh: inhibitors of M. tuberculosis RecA intein splicing. P9WHJ3. cell-free RecA intein splicing, fluorescence. inhibition, % (no concentration beside the values). actives 0.75% (n = 290,000); in the data active = inhibition above about 30%; inconclusive = no clear call, values can overlap the other calls;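 note: 0% = vehicle wells and 100% = reference inhibitor control wells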
Target sequence (P9WHJ3 whole entry, looked up): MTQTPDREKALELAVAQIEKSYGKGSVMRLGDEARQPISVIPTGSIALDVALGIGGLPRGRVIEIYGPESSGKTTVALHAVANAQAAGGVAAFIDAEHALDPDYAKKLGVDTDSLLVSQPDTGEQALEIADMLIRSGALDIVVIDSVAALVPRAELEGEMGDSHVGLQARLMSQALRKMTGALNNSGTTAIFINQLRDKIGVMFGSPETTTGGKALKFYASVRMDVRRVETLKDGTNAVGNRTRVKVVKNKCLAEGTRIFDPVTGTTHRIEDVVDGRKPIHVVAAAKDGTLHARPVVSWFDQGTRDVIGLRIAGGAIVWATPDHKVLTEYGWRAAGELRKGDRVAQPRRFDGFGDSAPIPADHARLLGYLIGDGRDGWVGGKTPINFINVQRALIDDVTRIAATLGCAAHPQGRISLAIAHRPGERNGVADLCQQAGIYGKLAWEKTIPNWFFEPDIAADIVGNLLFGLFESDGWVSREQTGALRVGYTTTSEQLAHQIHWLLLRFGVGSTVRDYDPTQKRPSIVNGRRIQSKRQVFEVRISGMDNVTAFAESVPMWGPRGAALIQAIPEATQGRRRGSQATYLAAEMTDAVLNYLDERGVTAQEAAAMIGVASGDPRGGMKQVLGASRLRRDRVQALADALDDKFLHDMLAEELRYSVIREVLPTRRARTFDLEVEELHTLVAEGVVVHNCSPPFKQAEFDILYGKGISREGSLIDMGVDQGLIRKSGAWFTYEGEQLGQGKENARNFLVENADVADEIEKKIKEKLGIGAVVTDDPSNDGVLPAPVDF
Mtb bLac sens: beta-lactam sensitization of Mtb H37Rv; M. tuberculosis H37Rv growth with meropenem, percent inhibition; inhibition, % at 25 µM; actives 0.27% (n = 330,000); AID 434955;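 note: growth measured after seven days incubation then overnight dye step; 0% = bacteria only wells and 100% = bacteria with antibiotic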
GFP chromo cs: counter-screen: blocks GFP chromophore formation; shares compounds with RecA intein inh; cell-free GFP chromophore formation, fluorescence; EC50, µM; actives 83% (n = 2,100); AID 434968
The depositor's hits bear a star; ? = inconclusive; / = no result shown. Unless noted, the rule behind the calls is not given here.

SMILES | FadD28 binding | Rv3671c inh | UGM FP inh | Mtb hypoxia rep | RecA intein inh | Mtb bLac sens | GFP chromo cs
O=C(CSc1ncnc2c1nnn2-c1ccc(F)cc1)NCC1CCCO1 (stereo not drawn) | -3 | 1 | -3 | 6 | 38* | 92 | 8.9*
CC(C)c1ccc(/C=C(\c2nc3ccccc3[nH]2)S(=O)(=O)c2ccccc2)cc1 | -4 | -43 | -1 | 0 | 80* | 8 | 9.4*
Cc1ccc(-c2ccc(C#N)c(=O)n2CC(=O)N(C)C)cc1 | -2 | 2 | -1 | 11 | 0 | 5 | /
COc1ccc(C2CC(c3ccccc3)=NN2c2ccc(S(N)(=O)=O)cc2)cc1OC (stereo not drawn) | 2 | 6 | -2 | 6 | -40 | -3 | /
O=C(Nc1cccc(F)c1)N1CCC(c2ccccc2)CC1 | 0 | -12 | 2 | 23 | 38* | 4 | >38
Cc1[nH]nc2c1C(c1ccco1)C(C#N)=C(N)O2 (stereo not drawn) | -3 | 6 | 0 | 6 | 58* | 0 | 26*
CC(=Nc1ccccc1C(F)(F)F)c1ccncc1 | / | 10 | -1 | 0 | 3 | -3 | /
Oc1[nH]c(=S)sc1C=C1N=c2ccccc2=N1 | 1 | -5 | 3 | 5 | 57* | -1 | >38
CCCC1C(C#N)=C(N)Oc2n[nH]c(C(C)(C)C)c21 (stereo not drawn) | 0 | -4 | 3 | / | 74* | -10 | 1.7*
CC(C)(C)c1[nH]nc2c1C(c1ccco1)C(C#N)=C(N)O2 (stereo not drawn) | -1 | -1 | 0 | 6 | 41* | 5 | 2.8*
CC(OC(=O)c1cc(O)c2ccccc2c1O)C(=O)Nc1ccc(C(N)=O)cc1 (stereo not drawn) | 2 | -25 | -1 | 6 | 73* | -3 | 5.2*
Cc1ccc(-c2nnc(SCC(=O)NC3CC3)o2)cc1 | -3 | 3 | -5 | 7 | -1 | 30 | /
COc1cc(C(c2c(C)[nH][nH]c2=O)c2c(C)[nH][nH]c2=O)ccc1OS(=O)(=O)c1ccccc1 | -1 | -6 | 2 | 2 | 95* | -10 | 0.44*
O=S(=O)(NCc1ccncc1)c1ccc(S(=O)(=O)NCC2CCCO2)cc1 (stereo not drawn) | -3 | -1 | 1 | 2 | 3 | 0 | /
CCCCCCCN(C(=O)CCl)c1ccccc1C | -5 | 13 | -1 | 18 | 56* | / | 18*
O=C(O)CN1C(=O)/C(=C\c2ccccc2OCc2ccc(Cl)cc2Cl)SC1=S | -21 | -23 | -2 | -1 | 8 | 2 | /
Cc1c(C(c2cccc([N+](=O)[O-])c2O)c2c(C)n(C)n(-c3ccccc3)c2=O)c(=O)n(-c2ccccc2)n1C | 2 | 0 | 1 | -4 | -4 | ? | /
O=C(CCCC(=O)NNC(=O)Nc1ccccc1)NNC(=O)Nc1ccccc1 | -1 | 5 | 6 | 7 | 1 | 3 | /
COc1cc(/C=C(\C#N)C(=O)c2c[nH]c3ccccc23)cc(OC)c1O | 2 | -6 | -25 | -12 | 92* | -7 | 5.2*
O=C(Nc1ccc(F)cc1F)C1CC(=O)N(Cc2ccccc2)C1 (stereo not drawn) | 1 | 1 | -3 | 11 | / | -8 | /
CC(=O)c1ccc(OC(=O)c2cccs2)cc1 | -1 | 5 | 1 | 0 | 35* | 22 | >38
CCc1ccc(S(=O)(=O)/N=C2\C=C(Nc3ccc(O)cc3)C(=O)c3ccccc32)cc1 | ? | -129 | -1 | / | 97* | 24 | 0.5*
Cc1nn(-c2ccccc2C(=O)O)c(=O)c2ccccc12 | 0 | -1 | 2 | 8 | -2 | 1 | /
Cc1ccc(CNC(=O)CCS(=O)(=O)c2ccc3c(c2)oc(=O)n3C)cc1 | -1 | -5 | 0 | 0 | -1 | -8 | /
COc1ccc(-c2cnc3nc(/N=C/N(C)C)nn3c2/N=C/N(C)C)cc1 | -2 | -3 | 0 | / | -2 | -9 | /
SMILES | FadD28 binding | Rv3671c inh | UGM FP inh | Mtb hypoxia rep | RecA intein inh | Mtb bLac sens | GFP chromo cs
O=c1c2cc(Br)ccc2nc2n1CCCCC2 | -2 | -1 | 3 | 3 | -4 | -5 | /
COc1cc(C(c2c(C)[nH][nH]c2=O)c2c(C)[nH][nH]c2=O)cc(OC)c1OC | -4 | -18 | 0 | 6 | 96* | -5 | 0.51*
CC/C(=C(\c1ccccc1)c1ccc(OCCN(C)C)cc1)c1ccccc1 | -9 | 13 | -4 | / | 29 | 99 | /
CCOC(=O)Cc1[nH]nc2c1C(Cc1ccccc1)C(C#N)=C(N)O2 (stereo not drawn) | -3 | -2 | 2 | 12 | 28 | -1 | /
CCN(C(=O)c1ccc2c(Cl)c3c(nc2c1)CCC3)c1ccc(C)c(C)c1 | -6 | -16 | -3 | 6 | 30* | 6 | 9.1*
COc1ccccc1N1C(=O)Cc2ccccc2C1=O | -2 | -14 | 1 | -2 | 31* | -3 | 11*
Cc1ccc(Sc2ccc(NC(=O)CCl)cc2)cc1C | -10 | -27 | 5 | 14 | 66* | 95 | 7.3*
C/C(Cl)=C/CSc1nnc2n(N)c(=O)c3ccccc3n12 | 1 | 4 | -1 | -2 | 2 | -2 | /
O=C1NC(=O)C(=Cc2ccc(Oc3ccc([N+](=O)[O-])cc3)cc2)C(=O)N1 | 0 | -160 | -3 | 11 | 68* | 4 | >38
Cc1cc(=O)n(-c2ccc(O)cc2)[nH]1 | 0 | -179 | 0 | 10 | 97* | 29 | 2.2*
CCOc1ccc(OCCCC(=O)NC2=NCCS2)cc1 | -1 | 1 | -1 | 2 | 0 | 0 | /
CC(C)NC(=S)NC(c1ccccc1)(c1ccccc1)c1ccccc1 | -1 | 11 | 1 | / | 32* | 13 | >38
CCOC(=O)c1c(C=O)c(C)n(Cc2ccc(C)cc2)c1C | -5 | -18 | -1 | -2 | 8 | 12 | /
COC(CNS(=O)(=O)c1ccc(S(=O)(=O)N2CCCC2)cc1)OC | -1 | -19 | -2 | 8 | 1 | -2 | /
Cc1ccc(S(=O)(=O)c2cc(Nc3ccccc3)ccc2O)cc1 | 3 | -6 | 1 | 6 | 9 | -5 | /
CC1CCCN(C(=O)c2ccc3c(=O)n(C4CCCC4)c(=S)[nH]c3c2)C1 (stereo not drawn) | -4 | 6 | 0 | 6 | -1 | 6 | /
CCOc1cc(/C=N\NC(=O)OC(C)(C)C)ccc1OC(=O)c1ccco1 | -1 | 7 | 1 | / | 31* | -2 | >38
CCNC1=C(Cl)C(=O)c2ccccc2C1=O | -3 | -2 | 1 | -6 | 76* | 75 | 33*
Cc1cnc(C(=O)NC(C)CCc2ccccc2)cn1 (stereo not drawn) | -4 | 5 | 0 | 38* | -1 | 4 | /
CCCCCCn1nc(C(=O)N(CCCC)c2c(N)n(CCC)c(=O)[nH]c2=O)c2ccccc2c1=O | -5 | 1 | 3 | -4 | / | -9 | /
CCSc1cc(C2C(C#N)=C(N)Oc3n[nH]c(C)c32)c(C)o1 (stereo not drawn) | -5 | 8 | -2 | / | 77* | -1 | 15*
COc1ccc(C2NC(=O)NC3=C2CCc2ccccc23)cc1 (stereo not drawn) | 2 | 2 | 2 | / | 47* | 23 | 33*
O=C(Nc1nnc(SCCN2CCOCC2)s1)C1CC(=O)N(c2ccc(F)cc2)C1 (stereo not drawn) | -1 | -5 | 2 | -1 | 5 | -14 | /
